Experimental findings from PubChem BioAssay (Tox21) are described below.

The structures appear in SMILES notation. A number with no mark means an inactive call. Active and inactive are the calls of the source. Calls follow the shape of the dose curve; as a rule, active = well fitted curve in the direction sought with a large enough effect in the repeat runs; inconclusive = weak or mixed curves; inactive = flat fitted curve, though single readings scatter.
% is scaled to controls: 0 for no effect and ±100 for the full control effect.

A short description of the first assay: qHTS assay to test for compound auto fluorescence at 535 nm (green) in HEK293 cells (AID 720680). The conditions noted are these: green autofluorescence 485/535 nm; series mostly up to 91.3 µM. (In general: qHTS replaces the single test concentration by a dilution series.)
Turning to `C[C@H](N)C(=O)c1ccccc1`, the compound was called inactive.

On to `Cc1ccc2c(c1)C1CN(C)CCC1N2` (stereo not given), for which the result was inactive.

As for `O=C(CCl)NCO`, the call was inactive.

Regarding `COc1ccc2c(C(=O)c3ccc(Cl)cc3)c(C)n(CC(=O)O)c2c1`, the compound was classed as inactive.

On to `CNC(=O)O/N=C(/CSC)C(C)(C)C`, for which the outcome was inactive.

On to `C=CC(=O)OCCN(C)C`, for which the result was inactive.

For the compound `CCN[C@H](C)Cc1cccc(C(F)(F)F)c1`, the outcome was inactive.

Turning to `CCNc1nc(NCC)nc(SC)n1`, the outcome was inactive.

`CC(C)[N+](C)(CCC(C(N)=O)(c1ccccc1)c1ccccc1)C(C)C`: the fluorescence, % of fluorescein is 0.0067% [at 18.6 µM].

As to `CCOC(=O)NC(C)(C)Cc1ccc(Cl)cc1`, the outcome was inactive.

On to `S=C=S`, for which the compound was called inactive.

As to `O=c1[nH]oc2c1CCNC2`, the compound was classed as inactive.

With `C=C(Cl)CCl`, the compound was classed as inactive.

Consider `COC(=O)c1ccc(CBr)cc1`, for which the compound was classed as inactive.

`OP(O)c1ccccc1`: the outcome was inactive.

On to `CC(Cc1ccccc1)NCCn1cnc2c1c(=O)n(C)c(=O)n2C` (stereo not given), for which the result was inactive.

For `C=CC=O`, the outcome was inactive.

`[P]#[In]`: the result was inactive.

Consider `CN=CNc1ccc(C)cc1C`, for which the outcome was inactive.

`CCC1(CC)C(=O)C=CNC1=O`: the compound was called inactive.

Regarding `CCC(=O)OC1(c2ccccc2)CCN(C)CC1`, the compound was classed as inactive.

In the case of `Brc1c(Br)c(Br)c(Br)c(Br)c1Br`, the fluorescence, % of fluorescein was -0.0363% [at 3.72 µM].

`C[C@H](CN1CCOCC1)C(C(=O)N1CCCC1)(c1ccccc1)c1ccccc1`: the call was inactive.

Regarding `Clc1cc2c(cc1Cl)Oc1cc(Cl)c(Cl)cc1O2`, the fluorescence, % of fluorescein was 0.0035% [at 0.37 µM].

On to `CC#Cc1cc(C)nc(Nc2ccccc2)n1`, for which the compound was called inactive.

`C=CC1(C)OC(=O)N(c2cc(Cl)cc(Cl)c2)C1=O` (stereo not given): the result was inactive.

Turning to `COc1ccc(C=O)cc1O`, the compound was classed as inactive.

Consider `CCC1(c2cccc(O)c2)CCCCN(C)C1` (stereo not given), for which the fluorescence, % of fluorescein is -0.0115% [at 18.6 µM].

For `Oc1ccc(Cc2ccc(O)cc2)cc1`, the compound was classed as inactive.

`ClCOCCl`: the call was inactive.

For the compound `[O-][Br+2]([O-])O`, the compound was called inactive.

For `O=P(O)(O)CN(CP(=O)(O)O)CP(=O)(O)O`, the fluorescence, % of fluorescein was -0.175% [at 18.6 µM].

With `ClC1=C(Cl)C2(Cl)C(CBr)CC1(Cl)C2(Cl)Cl` (stereo not given), the compound was called inactive.

Consider `COc1cc(CCN)cc(OC)c1OC`, for which the call was inactive.

Consider `N#CN`, for which the outcome was inactive.

On to `CCCC(C)(COC(N)=O)COC(N)=O`, for which the outcome was inactive.

Consider `C=C1CC[C@@]2(O)[C@H]3Cc4ccc(O)c5c4[C@@]2(CCN3CC2CC2)[C@H]1O5`, for which the compound was classed as inactive.

Take `COc1cccc([C@@]2(O)CCCC[C@@H]2CN(C)C)c1`: the compound was called inactive.

As to `CC[C@H](O)C(C[C@H](C)N(C)C)(c1ccccc1)c1ccccc1`, the compound was classed as inactive.

Take `CCOC(=O)Nc1cccc(OC(=O)Nc2ccccc2)c1`: the compound was called inactive.

A short description of another assay: qHTS assay to test for compound auto fluorescence at 460 nm (blue) in HEK293 cell free culture (AID 720681). Conditions: cell-free medium, autofluorescence 405/460 nm (blue); series mostly up to 91.3 µM. The gist of the method:
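Test compounds were pinned into cell-free culture medium (DMEM with 10% FBS) and fluorescence was read directly at Ex/Em 405/460 nm. Signals were expressed as fluorescence equivalents of triamterene, with DMSO vehicle as control.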
Consider `C[C@H](N)C(=O)c1ccccc1`, for which the outcome was inactive.

As for `Cc1ccc2c(c1)C1CN(C)CCC1N2` (stereo not given), the result was inactive.

As for `O=C(CCl)NCO`, the result was inactive.

On to `COc1ccc2c(C(=O)c3ccc(Cl)cc3)c(C)n(CC(=O)O)c2c1`, for which the result was inactive.

As for `CNC(=O)O/N=C(/CSC)C(C)(C)C`, the compound was called inactive.

As to `C=CC(=O)OCCN(C)C`, the call was inactive.

`CCN[C@H](C)Cc1cccc(C(F)(F)F)c1`: the call was inactive.

As for `CCNc1nc(NCC)nc(SC)n1`, the call was inactive.

On to `CC(C)[N+](C)(CCC(C(N)=O)(c1ccccc1)c1ccccc1)C(C)C`, for which the fluorescence, % of fluorescent control was 0.0496% [at 18.6 µM].

As to `CCOC(=O)NC(C)(C)Cc1ccc(Cl)cc1`, the outcome was inactive.

With `S=C=S`, the call was inactive.

In the case of `O=c1[nH]oc2c1CCNC2`, the outcome was inactive.

As to `C=C(Cl)CCl`, the outcome was inactive.

`COC(=O)c1ccc(CBr)cc1`: the call was inactive.

As to `OP(O)c1ccccc1`, the outcome was inactive.

In the case of `CC(Cc1ccccc1)NCCn1cnc2c1c(=O)n(C)c(=O)n2C` (stereo not given), the call was inactive.

As for `C=CC=O`, the compound was called inactive.

With `[P]#[In]`, the outcome was inactive.

As for `CN=CNc1ccc(C)cc1C`, the outcome was inactive.

`CCC1(CC)C(=O)C=CNC1=O`: the result was inactive.

Turning to `CCC(=O)OC1(c2ccccc2)CCN(C)CC1`, the outcome was inactive.

As to `Brc1c(Br)c(Br)c(Br)c(Br)c1Br`, the fluorescence, % of fluorescent control is 0.241% [at 3.72 µM].

Turning to `C[C@H](CN1CCOCC1)C(C(=O)N1CCCC1)(c1ccccc1)c1ccccc1`, the compound was classed as inactive.

`Clc1cc2c(cc1Cl)Oc1cc(Cl)c(Cl)cc1O2`: the fluorescence, % of fluorescent control is -0.0164% [at 0.37 µM].

Take `CC#Cc1cc(C)nc(Nc2ccccc2)n1`: the compound was classed as inactive.

Turning to `C=CC1(C)OC(=O)N(c2cc(Cl)cc(Cl)c2)C1=O` (stereo not given), the compound was called inactive.

Take `COc1ccc(C=O)cc1O`: the outcome was inactive.

As to `CCC1(c2cccc(O)c2)CCCCN(C)C1` (stereo not given), the fluorescence, % of fluorescent control is 0.0294% [at 18.6 µM].

On to `Oc1ccc(Cc2ccc(O)cc2)cc1`, for which the outcome was inactive.

Consider `ClCOCCl`, for which the call was inactive.

For the compound `[O-][Br+2]([O-])O`, the call was inactive.

As to `O=P(O)(O)CN(CP(=O)(O)O)CP(=O)(O)O`, the fluorescence, % of fluorescent control was -0.0261% [at 18.6 µM].

Consider `ClC1=C(Cl)C2(Cl)C(CBr)CC1(Cl)C2(Cl)Cl` (stereo not given), for which the call was inactive.

Take `COc1cc(CCN)cc(OC)c1OC`: the result was inactive.

For the compound `N#CN`, the outcome was inactive.

As to `CCCC(C)(COC(N)=O)COC(N)=O`, the result was inactive.

For `C=C1CC[C@@]2(O)[C@H]3Cc4ccc(O)c5c4[C@@]2(CCN3CC2CC2)[C@H]1O5`, the compound was classed as inactive.

Regarding `COc1cccc([C@@]2(O)CCCC[C@@H]2CN(C)C)c1`, the compound was called inactive.

`CC[C@H](O)C(C[C@H](C)N(C)C)(c1ccccc1)c1ccccc1`: the compound was called inactive.

Regarding `CCOC(=O)Nc1cccc(OC(=O)Nc2ccccc2)c1`, the compound was called inactive.
